Measured values published in the supplement of paper PMC3334620.
In all, about 33,000 sequences were measured (“E-score (-0.5 to 0.5)”: median about -0.054, highest 2% from about 0.35 on). The list comes from a sample in which the highest values are over-represented; it also holds similar and randomly drawn sequences.

Each sequence was assayed against T1, Stb5 (UniProt P38699) (assay: PBM E-score (8-mer binding enrichment) (E-score (-0.5 to 0.5)); higher = stronger / more preferred TF binding). Conditions: protein concentration: 200 nM; construct: GST-full length.
T1 sequence: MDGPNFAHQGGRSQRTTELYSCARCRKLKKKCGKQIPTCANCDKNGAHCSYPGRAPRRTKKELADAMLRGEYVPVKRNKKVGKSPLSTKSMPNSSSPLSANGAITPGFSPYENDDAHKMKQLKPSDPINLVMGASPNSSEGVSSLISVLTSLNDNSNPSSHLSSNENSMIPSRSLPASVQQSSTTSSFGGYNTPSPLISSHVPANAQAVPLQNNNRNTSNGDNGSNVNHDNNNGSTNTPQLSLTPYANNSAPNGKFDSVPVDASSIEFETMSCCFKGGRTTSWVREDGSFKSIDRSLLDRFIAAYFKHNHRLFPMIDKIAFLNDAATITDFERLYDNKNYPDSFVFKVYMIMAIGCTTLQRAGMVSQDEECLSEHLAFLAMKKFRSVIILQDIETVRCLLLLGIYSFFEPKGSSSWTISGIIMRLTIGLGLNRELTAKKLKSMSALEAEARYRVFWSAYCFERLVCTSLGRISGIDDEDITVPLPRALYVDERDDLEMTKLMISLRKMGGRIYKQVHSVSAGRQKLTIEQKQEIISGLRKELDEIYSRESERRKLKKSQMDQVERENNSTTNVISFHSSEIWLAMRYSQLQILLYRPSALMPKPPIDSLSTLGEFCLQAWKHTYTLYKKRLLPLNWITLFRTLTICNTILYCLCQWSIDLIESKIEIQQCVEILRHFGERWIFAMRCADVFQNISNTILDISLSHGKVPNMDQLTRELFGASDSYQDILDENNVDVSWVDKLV
Description: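 Universal 'all 10-mer' protein binding microarrays (Agilent AMADID 015681) probed with GST-tagged S. cerevisiae TFs (full-length or DBD) made by in vitro transcription/translation (PURExpress), about 100-200 nM. Bound TF was detected with fluorescent anti-GST. Each ungapped 8-mer (which stands for itself and its reverse complement) is scored by the PBM enrichment score (E-score), a modified Wilcoxon-Mann-Whitney statistic from -0.5 to +0.5, computed with the Universal PBM Analysis Suite. Scale: above 0.35 generally sequence-specific binding.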

Sequence | PBM E-score
AAAGCACC | 0.311
TGGACTAA | -0.0846
GTTTTCGA | -0.115
ACTCTACG | -0.241
ACGGTGAC | 0.297
AGCTGTGA | -0.266
AGAAAGAG | -0.102
ACCGGGGG | 0.286
CTAAGTCC | 0.245
CCCCGATA | 0.339
CGCCCCCG | 0.209
TACACCAA | -0.128
CCCCCGCG | 0.325
ACCGCCGT | 0.38
CCGGGTGA | 0.179
ACCGCCAC | 0.316
AAATTCAG | -0.221
GTTGCAAC | 0.183
ATGCTCCC | -0.0728
CTTTTTAC | 0.145
TCCAGAGA | -0.208
CGTTGTCC | -0.0582
GCCGACCC | 0.267
AGAGAACC | -0.125
CGTCCGAC | 0.281

Sequence | PBM E-score
AGGACTTC | -0.196
CACCGATA | 0.351
ACTGTTAC | -0.163
AATGACCG | 0.365
CGTTCCGA | 0.00452
AGCTACAC | -0.174
AATCCGCG | 0.21
GGTGCCGA | 0.292
AATCGGTA | 0.262
ACTGAAGC | -0.111
ACCCCCGC | 0.398
ACGACCCA | -0.191
ATATCCCC | 0.395
AACCGCAA | 0.12
AAAAGCCC | 0.324
CCTATCAG | -0.131
CTCCTCTC | -0.308
CCCGCCCA | 0.258
GTCGGCAA | 0.276
CAGTCGGA | 0.292
CGGGTCTA | 0.412
ATTCGAGG | 0.0182
CGCCGACA | 0.354
CTGCGTCA | -0.121
AGTCCGCA | 0.323

Sequence | PBM E-score
CTGTGCGA | -0.121
AACGCCGC | 0.448
AACCCTCC | -0.0222
CGCGGTCC | 0.356
ACGGGGCT | 0.366
AGGGCCGA | 0.354
ACCGCTCT | 0.226
CCGTCGGC | 0.377
GGACCGCA | 0.188
CCCATATA | 0.0651
ACGCAGAG | -0.218
CGCTGATC | 0.0743
AGTCCGAC | 0.436
GGACTCAC | 0.0404
ACTCTAAA | 0.01
AGCGGGGA | 0.375
CTCTAATA | -0.188
CGCAGCAG | -0.0406
ACTGCTTG | -0.185
GGGGTGAC | 0.0132
CCCGCCGA | 0.345
AGGTCGGA | 0.326
CAGAGTAC | -0.0917
CGCACTTA | 0.368
ATTTGCAC | -0.273

Sequence | PBM E-score
GGGTGTAA | 0.251
CCCTCGAA | -0.222
AGGACTGA | -0.184
CAACAATG | -0.0552
ACCAGACA | -0.0752
AGGGGGAC | -0.248
AAAATCCG | 0.345
AGCGGTAC | 0.347
ACCCACTA | 0.0277
CGCGCCGC | 0.325
TTCACAAA | -0.00748
AATCCCGC | 0.398
AGAGTCCG | 0.378
AACTCCCG | 0.248
AGCTCCGA | 0.405
CGGTTATA | 0.37
ACCACCGA | 0.357
AAGACCGG | 0.418
AGGCTCTA | -0.0942
AGCGATGA | 0.0899
GTTTCTTA | 0.00445
AATGCCAT | -0.0216
AAAACACG | -0.0278
CTCGCCGA | -0.0352
GACTAGTC | -0.117

Sequence | PBM E-score
AAGTACCC | 0.0204
ACCGCCAA | 0.276
AGCACCGA | 0.476
CGGGGTGA | 0.432
CCCAGGAA | -0.286
AAATGGAT | -0.168
CACCGCAA | 0.368
CTGTGGCA | -0.279
AAAGTACG | 0.00248
CAAGATGG | -0.13
ATATACCC | 0.371
TACCGCTA | 0.306
ATGCCCGG | 0.318
CCAGTGAG | -0.17
CTTCGAGC | -0.0166
AGGCACCA | -0.0686
AACCACCA | -0.124
AACCGATC | 0.106
GGCGGTAC | 0.361
CTTCCCGC | 0.129
ATTGTCCC | 0.0499
CCTGATAA | -0.0146
CTTCCCTA | -0.161
CAGCTCCG | 0.136
TAATACTA | -0.0352

Sequence | PBM E-score
GGGGGTCA | -0.125
CATACCGG | 0.193
ACTCATAT | -0.0119
AAGGCCCA | -0.17
TGCCCCAA | -0.123
GGGAGGCA | 0.111
AACCCCAA | -0.0237
ACGGACAC | 0.215
AAACCGCT | 0.0494
CCAGAGGG | -0.0691
GAAGCGGA | 0.282
AATCTGTG | -0.207
AGAATCTG | -0.0539
ACGGACCA | 0.237
CAAGAAGG | -0.193
CCCCGCCC | 0.43
GTACTCCA | -0.229
ACCGGGCC | 0.306
AAGGCCGT | 0.421
CTGATAGA | -0.0917
CTCGTCCA | -0.102
ACGGTACT | 0.389
TACGGTGA | 0.16
CGGATTTC | 0.223
ACGAGAAT | 0.00633

Sequence | PBM E-score
ACCTGAAA | -0.098
TGTACGAA | -0.0429
AACCGGTG | 0.306
AATCGGGG | 0.372
CGACGATC | -0.058
AGGTTTTA | 0.0721
AATAGAAT | -0.187
CAGCAAGG | -0.369
ACGATTAT | 0.0316
CAAAGTGG | -0.254
TAGCTTCA | -0.214
CGGAGACG | 0.166
AGGTCGCA | 0.0143
TACCGCAA | 0.225
CTAAAGGA | 0.0339
AGACTTGG | -0.17
CGGTCACG | 0.149
AACTCCGT | 0.444
AAATCCGT | 0.281
ATGCCGGC | 0.301
ATGTGGTA | -0.222
CAGTCCCG | 0.192
AGGCTCCG | 0.246
CGTCGGTA | 0.357
ACCGCGGT | 0.39

Sequence | PBM E-score
ATGCACTA | -0.0627
ACGTCGGC | 0.27
CAAGAGAC | -0.146
ACCACCAT | -0.138
CCGCCGGA | 0.309
GTCCTCTA | -0.159
GACCGCAC | 0.18
GCAAAGGC | 0.115
GGGGTTAC | 0.397
ACGGTTCG | 0.0226
ACCCGACC | 0.279
AGGAATAT | -0.0199
AAATGAGA | -0.261
ACCGCACG | 0.153
ATAATGCG | 0.0614
ATACATGG | -0.155
AGCCCAAA | 0.106
ACGGTGTC | 0.408
ATTCCTTC | -0.0881
ATGCCGAG | 0.147
AATGTGCA | -0.241
CCTGATCA | -0.0914
AGTCCGCC | 0.42
GCCATACA | -0.138
TCGCGCAA | -0.136

Sequence | PBM E-score
GCCGCGGC | 0.331
ATAATCCG | 0.103
AACAGGCA | -0.186
ACCGCCGA | 0.405
GGACCGCC | 0.288
AACCCTGG | -0.284
AGGAGGGG | -0.302
CTTCGCCA | 0.0018
CAGATCGG | 0.29
AACCCGGG | 0.262
AAGAACCG | 0.262
TCGCTCCA | -0.126
CGCCGGCG | 0.428
ATAATACA | 0.0704
AAGCACCG | 0.457
AATGTAGT | -0.128
AATGCGGA | 0.2
CGACGGAC | 0.368
GAGCTCAA | 0.0147
